The values below come from PubChem BioAssay AID651642 (Sanford-Burnham Center for Chemical Genomics, 2012).

Structures are written as SMILES. Activity calls are given as the source filed them.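 The calls were made as follows: active = average half-effect concentration of 10 µM or less in every one of the four cell panels; inactive = the rest.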

The subject of this experiment is H9c2. Description: cardiomyocyte survival under oxidative or metabolic stress – cell-based, panel, H9c2 and HL-1, H2O2, 2-deoxyglucose, ATP luminescence, SAR follow-up (AID 651642). To be noted: H9c2/HL-1 cardiomyocyte 2-deoxyglucose damage, mean of runs, with 2-deoxyglucose.
Regarding `COc1ccc2c(c1OC)C(=O)N1c3ccccc3C(=O)N(Cc3ccccc3F)C21` (configuration not stated), the molecule was classed as inactive.

Turning to `CCOC(=O)c1cccc(NC(=O)c2cc(-c3cc(OC)c(OC)c(OC)c3)nc3ccccc23)c1`, the molecule was called inactive.

For `CCOC(=O)c1cccc(NC(=O)c2cc(-c3cc(OC)c(OC)c(OC)c3)nc3ccc(OC)cc23)c1`, the molecule was called inactive.

Regarding `COc1ccc2nc(-c3cc(OC)c(OC)c(OC)c3)cc(C(=O)NCC(=O)Nc3ccc(C(C)=O)cc3)c2c1`, the result was active.

For the molecule `CCOC(=O)c1cccc(NC(=O)CNC(=O)c2cc(-c3cc(OC)c(OC)c(OC)c3)nc3ccccc23)c1`, the molecule was classed as inactive.

Take `COc1cc(-c2cc(C(=O)NCC(=O)O)c3ccccc3n2)cc(OC)c1OC`: the molecule was classed as inactive.

`COc1ccccc1CN1C(=O)c2ccccc2N2C(=O)c3c(ccc(OC)c3OC)C12` (configuration not stated): the outcome was inactive.

As for `COc1ccc2c(c1OC)C(=O)N1c3ccccc3C(=O)N(Cc3ccccn3)C21` (configuration not stated), the result was inactive.

Consider `CCNC(=O)c1cccc(NC(=O)c2cc(-c3cc(OC)c(OC)c(OC)c3)nc3ccccc23)c1`, for which the molecule was classed as inactive.

With `COc1cc(-c2cc(C(=O)Nc3cccc(C(C)=O)c3)c3cc(F)ccc3n2)cc(OC)c1OC`, the result was inactive.

Regarding `COc1cc(-c2cc(C(=O)Nc3cccc(C(=O)NCc4ccccc4)c3)c3ccccc3n2)cc(OC)c1OC`, the molecule was classed as active.

With `CCOC(=O)c1ccccc1NC(=O)c1cc(-c2cc(OC)c(OC)c(OC)c2)nc2ccccc12`, the molecule was classed as inactive.

Turning to `COc1cc(-c2cc(C(=O)Nc3cccc(C(=O)N4CCOCC4)c3)c3ccccc3n2)cc(OC)c1OC`, the molecule was called inactive.

For `COc1cc(-c2cc(C(=O)Nc3cccc(C(N)=O)c3)c3ccccc3n2)cc(OC)c1OC`, the molecule was classed as inactive.

For the molecule `COc1ccc2c(c1OC)C(=O)N1c3ccccc3C(=O)N(Cc3ccccc3)C21` (configuration not stated), the result was inactive.

Consider `COC(=O)CNC(=O)c1cc(-c2cc(OC)c(OC)c(OC)c2)nc2ccccc12`, for which the call was inactive.

For `COc1ccc2c(c1OC)C(=O)N1c3ccccc3C(=O)N(Cc3cccc(Cl)c3Cl)C21` (configuration not stated), the outcome was active.

In the case of `CCOC(=O)c1cccc(NC(=O)CNC(=O)c2cc(-c3cc(OC)c(OC)c(OC)c3)nc3ccc(F)cc23)c1`, the molecule was called active.

On to `COc1cc(-c2cc(C(=O)Nc3cccc(-c4nn[nH]n4)c3)c3ccccc3n2)cc(OC)c1OC`, for which the molecule was classed as inactive.

As for `CCOC(=O)c1cccc(NC(=O)CNC(=O)c2cc(-c3cc(OC)c(OC)c(OC)c3)nc3ccc(OC)cc23)c1`, the molecule was called active.

For `COc1cc(-c2cc(C(=O)Nc3cccc(C(C)=O)c3)c3cc(Br)ccc3n2)cc(OC)c1OC`, the outcome was inactive.

In the case of `COc1cc(-c2cc(C(=O)Nc3cccc(C(C)=O)c3)c3ccccc3n2)cc(OC)c1OC`, the molecule was classed as inactive.

Turning to `CCOC(=O)c1cccc(NC(=O)c2cc(-c3cc(OC)c(OC)c(OC)c3)nc3ccc(Br)cc23)c1`, the outcome was inactive.

On to `COc1ccc2c(c1OC)C(=O)N1c3ccccc3C(=O)N(Cc3ccncc3)C21` (configuration not stated), for which the molecule was called inactive.

`COc1cc(-c2cc(C(=O)NCC(=O)Nc3ccc(C(C)=O)cc3)c3ccccc3n2)cc(OC)c1OC`: the result was inactive.

Regarding `COc1cc(-c2cc(C(=O)NCC(=O)Nc3cccc(C(C)=O)c3)c3ccccc3n2)cc(OC)c1OC`, the molecule was called active.

`COc1ccc2c(c1OC)C(=O)N1c3ccccc3C(=O)N(Cc3c(Cl)cccc3Cl)C21` (configuration not stated): the molecule was classed as inactive.

Regarding `COc1ccc2c(c1OC)C(=O)N1c3ccccc3C(=O)N(Cc3cccc(C)c3)C21` (configuration not stated), the molecule was called inactive.

Turning to `COc1ccc2nc(-c3cc(OC)c(OC)c(OC)c3)cc(C(=O)NCC(=O)Nc3cccc(C(C)=O)c3)c2c1`, the molecule was called active.

Take `CCOC(=O)c1cccc(NC(=O)CNC(=O)c2cc(-c3cc(OC)c(OC)c(OC)c3)nc3c(Cl)cccc23)c1`: the call was inactive.

Regarding `COc1ccc2c(c1OC)C(=O)N1c3ccccc3C(=O)N(Cc3cccc(Br)c3)C21` (configuration not stated), the molecule was called inactive.

`COc1ccc2c(c1OC)C(=O)N1c3ccccc3C(=O)N(Cc3ccc(F)cc3)C21` (configuration not stated): the molecule was classed as inactive.
